Reference: PubChem BioAssay (EPA / NIEHS)
Results filed as inconclusive are left out. Active and inactive are the calls of the source. The calls were made as follows, unless noted: active = hit-call score of the fitted dose curve at least 0.9, where 1 is the maximum; inconclusive = response in the unintended direction; inactive = score below 0.9.

Tests used:
[1] = target: human Acetylcholinesterase (AChE), ACHE (gene 43) (UniProt P22303); assay: NVS_ENZ_hAChE: NovaScreen (NVS) Enzymatic Assay for human Acetylcholinesterase (AChE) (AID 2283129)
In short: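 Cell-free colorimetric enzyme-activity assay; compounds read 0.33 hour after dosing, loss of signal vs DMSO baseline. Primary screen in duplicate at 25 uM single concentration, with active compounds retested in concentration series.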

[2] = target: human p21 Activated Kinase 4 (PAK4), PAK4 (gene 10298) (UniProt O96013); assay: NVS_ENZ_hPAK4: NovaScreen (NVS) Enzymatic Assay for human p21 Activated Kinase 4 (PAK4) (AID 2283189)
In short: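 Cell-free recombinant human PAK4 activity assay; fluorescent substrate and product separated by electrophoretic mobility shift, read 1 h after dosing. Initially tested in duplicate at 25 uM, relative to DMSO baseline.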

[3] = target: rat Monoamine Oxidase, MAO-B, Peripheral (MAOBP), Maob (gene 25750) (UniProt P19643); assay: NVS_ENZ_rMAOBP: NovaScreen (NVS) Enzymatic Assay for rat Monoamine Oxidase, MAO-B, Peripheral (MAOBP) (AID 2283242)
[4] = target: rat Acetylcholinesterase (AChE), Ache (gene 83817) (UniProt P37136); assay: NVS_ENZ_rAChE: NovaScreen (NVS) Enzymatic Assay for rat Acetylcholinesterase (AChE) (AID 2283233)
In short: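 Rat brain membrane acetylcholinesterase activity measured colorimetrically 0.33 h after compound addition, loss of signal relative to DMSO. Primary screen in duplicate at 25 uM; actives re-run as concentration-response with 50 uM top concentration.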

[5] = target: human AMP-activated Protein Kinase, alpha 1 (AMPKa1), PRKAA1 (gene 5562) (UniProt Q13131); assay: NVS_ENZ_hAMPKa1: NovaScreen (NVS) Enzymatic Assay for human AMP-activated Protein Kinase, alpha 1 (AMPKa1) (AID 2283130)
In short: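 Recombinant human AMPKα1 activity was measured cell-free by fluorescent substrate conversion with electrophoretic mobility-shift separation, 1 h after dosing. Duplicate single-point screening was at 25 uM; actives (≥30% inhibition) were retested in concentration-response up to 50 uM.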

[6] = target: human Caspase 10 (CASP10), CASP10 (gene 843) (UniProt Q92851); assay: NVS_ENZ_hCASP10: NovaScreen (NVS) Enzymatic Assay for human Caspase 10 (CASP10) (AID 2283133)
In short: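 Recombinant human caspase-10 from E. coli, cell-free fluorogenic substrate assay read 1 h after dosing. Primary duplicate screen at 25 uM; hits (e.g. ≥30% inhibition) run singly in concentration-response up to 50 uM, normalised to DMSO.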

[7] = target: human Raf-1 Proto-Oncogene, serine/threonine Kinase (RAF1), RAF1 (gene 5894) (UniProt P04049); assay: NVS_ENZ_hRAF1: NovaScreen (NVS) Enzymatic Assay for human Raf-1 Proto-Oncogene, serine/threonine Kinase (RAF1) (AID 2283216)
In short: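 Cell-free recombinant kinase with specific fluorescent substrate, product separated by electrophoretic mobility shift; read 1 h after dosing. Primary screen at 25 uM in duplicate; hits then run in concentration-response up to 50 uM, fitted as loss of signal versus DMSO.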

[8] = target: human Fibroblast Growth Factor Receptor 1 (FGFR1), FGFR1 (gene 2260) (UniProt P11362); assay: NVS_ENZ_hFGFR1: NovaScreen (NVS) Enzymatic Assay for human Fibroblast Growth Factor Receptor 1 (FGFR1) (AID 2283159)
In short: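 Cell-free recombinant kinase with fluorescent substrate, product separated by electrophoretic mobility shift; read 1 hour after dosing, loss of signal relative to DMSO. Initial screen in duplicate at 25 uM, actives followed in concentration series.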

[9] = target: human MET Proto-Oncogene, Receptor Tyrosine Kinase (MET), MET (gene 4233) (UniProt P08581); assay: NVS_ENZ_hMet: NovaScreen (NVS) Enzymatic Assay for human MET Proto-Oncogene, Receptor Tyrosine Kinase (MET) (AID 2283180)
In short: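 Cell-free MET kinase assay using recombinant protein and fluorescent substrate, with mobility-shift separation; read 1 h after dosing. Primary duplicate at 25 uM; actives in singleton concentration-response to 50 uM maximum. Signal loss versus DMSO.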

[10] = target: human Phosphatase and Tensin Homolog (PTEN), PTEN (gene 5728) (UniProt P60484); assay: NVS_ENZ_hPTEN: NovaScreen (NVS) Enzymatic Assay for human Phosphatase and Tensin Homolog (PTEN) (AID 2283203)
In short: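 Cell-free recombinant human PTEN with fluorescent substrate; product separated by electrophoretic mobility shift and read by fluorescence 1 h after dosing. Primary screen in duplicate at 25 uM, actives followed in concentration series versus DMSO.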

[11] = target: human Tyrosine Protein Kinase Receptor Tie-2 (Tie2), TEK (gene 7010) (UniProt Q02763); assay: NVS_ENZ_hTie2: NovaScreen (NVS) Enzymatic Assay for human Tyrosine Protein Kinase Receptor Tie-2 (Tie2) (AID 2283225)
In short: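 Recombinant human Tie2 kinase activity was read cell-free by fluorescence with electrophoretic mobility shift, 1 hour after dosing. The screen used 25 uM in duplicate, then concentration-response up to 50 uM. Signal loss was scored against DMSO.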

[12] = target: rat Adenylate Cyclase, Forskolin Stimulated, Adcy5 (gene 64532) (UniProt Q04400); assay: NVS_ENZ_rACFSKBinding: NovaScreen (NVS) Enzymatic Assay for rat Adenylate Cyclase, Forskolin Stimulated (AID 2283232)
In short: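 Rat forebrain membrane preparation, cell-free, read 1 h after dosing by filter-based scintillation counting. Primary screen in duplicate at 25 uM; actives (e.g. ≥30% inhibition) rerun in concentration-response up to 50 uM; fit versus DMSO.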

[13] = system: rat Monoamine Oxidase, MAO-A, Central (MAOAC), gene 29253; assay: NVS_ENZ_rMAOAC: NovaScreen (NVS) Enzymatic Assay for rat Monoamine Oxidase, MAO-A, Central (MAOAC) (AID 2283243);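 also: potency refers to inhibition seen as signal drop below DMSO baseline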
In short: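 Rat brain tissue extract used as enzyme source in a cell-free radiometric assay, read by scintillation counting 1.5 hours after dosing. Loss of signal relative to DMSO baseline scored; primary screen at 25 uM in duplicate, actives followed up in concentration series.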

[14] = target: human Protein Tyrosine Phosphatase Non-receptor Type 2 (PTPN2), PTPN2 (gene 5771) (UniProt P17706); assay: NVS_ENZ_hPTPN2: NovaScreen (NVS) Enzymatic Assay for human Protein Tyrosine Phosphatase Non-receptor Type 2 (PTPN2) (AID 2283207)
In short: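 Cell-free recombinant enzyme with fluorescent substrate, product separated by electrophoretic mobility shift; read 1 h after dosing. Primary screen single concentration (25 uM) in duplicate; actives followed in concentration series; loss of signal versus DMSO.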

[15] = target: human Protein Tyrosine Phosphatase Receptor Type C (PTPRC), PTPRC (gene 5788) (UniProt P08575); assay: NVS_ENZ_hPTPRC: NovaScreen (NVS) Enzymatic Assay for human Protein Tyrosine Phosphatase Receptor Type C (PTPRC) (AID 2283212)
In short: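 Yeast-extracted human PTPRC used in a cell-free colorimetric enzyme activity read-out, 1 h after dosing. Primary screen in duplicate at 25 uM; actives rerun in concentration-response up to 50 uM, DMSO as baseline.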

[16] = target: bovine Gamma-Aminobutyric Acid Type A Receptor BDZ, alpha 1 site (GABARa1), GABRA1 (gene 780973) (UniProt P08219); assay: NVS_LGIC_bGABARa1: NovaScreen (NVS) Ligand-Gated Ion Channel Assay for bovine Gamma-Aminobutyric Acid Type A Receptor BDZ, alpha 1 site (GABARa1) (AID 2283321)
In short: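 Radioligand competition binding on bovine cortical membranes, 0.75 h, filter-based scintillation counting. Primary single concentration 25 uM in duplicate; actives rerun in concentration-response to 50 uM max. Loss of signal fitted versus DMSO.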

[17] = CCTE_Harrill_HTTr_Apoptosis_PRF_DMEM_12hr: (Pilot) CCTE's 12-hour Apoptosis Assessment for the High-Throughput Transcriptomics (HTTr) Platform, in MCF-7 cells cultured in phenol red-free DMEM + 10% charcoal-stripped fetal bovine serum, Harrill Lab (AID 2283985; active = hit-call score of the fitted dose curve at least 0.9, where 1 is the maximum; inactive = score below 0.9)
In short: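 MCF-7 cells in phenol red-free DMEM with 10% charcoal-stripped FBS, eight-point dilution series, 12 h exposure. Caspase-3/7 activation imaged by high content imaging with CellEvent Green reagent; bidirectional fit vs DMSO.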

[18] = target: Voltage-dependent N-type calcium channel subunit alpha-1B (Rattus norvegicus) (UniProt Q02294); assay: NVS_IC_rCaChN: NovaScreen (NVS) Ion Channel Assay for rat Calcium Channel, Type N (CaChN) (AID 2283317)
[19] = target: Norway rat Vesicular Monoamine Transporter (VMAT2), neurotransmitter transporter, Slc18a2 (gene 25549) (UniProt Q01827); assay: NVS_TR_rVMAT2: NovaScreen (NVS) Transporter Assay for Norway rat Vesicular Monoamine Transporter (VMAT2), neurotransmitter transporter (AID 2283376);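 also: actives lower the bound radioligand signal below the DMSO level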
In short: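 Radioligand displacement binding on rat forebrain tissue preparation, filter-based scintillation read-out 1 hour after dosing. Primary screen in duplicate at 25 uM, then concentration series for actives; loss of signal versus DMSO.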

Sequence of human AMP-activated Protein Kinase, alpha 1 (AMPKa1), PRKAA1 (gene 5562) (Q13131 whole entry, looked up): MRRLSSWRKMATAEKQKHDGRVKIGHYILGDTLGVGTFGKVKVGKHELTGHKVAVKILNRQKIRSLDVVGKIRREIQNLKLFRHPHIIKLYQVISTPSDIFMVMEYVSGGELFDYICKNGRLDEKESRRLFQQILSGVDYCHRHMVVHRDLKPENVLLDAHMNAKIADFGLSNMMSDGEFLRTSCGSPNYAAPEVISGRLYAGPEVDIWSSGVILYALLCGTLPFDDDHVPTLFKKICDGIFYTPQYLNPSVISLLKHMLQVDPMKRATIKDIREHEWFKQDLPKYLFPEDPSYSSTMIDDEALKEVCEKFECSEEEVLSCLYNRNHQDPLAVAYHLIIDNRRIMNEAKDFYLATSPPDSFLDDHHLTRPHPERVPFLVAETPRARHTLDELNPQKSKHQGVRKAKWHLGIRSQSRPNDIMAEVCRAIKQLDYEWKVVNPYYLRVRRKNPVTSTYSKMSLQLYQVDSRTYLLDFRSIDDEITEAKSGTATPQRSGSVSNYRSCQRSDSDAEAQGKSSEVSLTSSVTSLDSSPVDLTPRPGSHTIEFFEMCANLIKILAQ
Sequence of human p21 Activated Kinase 4 (PAK4), PAK4 (gene 10298) (O96013 whole entry, looked up): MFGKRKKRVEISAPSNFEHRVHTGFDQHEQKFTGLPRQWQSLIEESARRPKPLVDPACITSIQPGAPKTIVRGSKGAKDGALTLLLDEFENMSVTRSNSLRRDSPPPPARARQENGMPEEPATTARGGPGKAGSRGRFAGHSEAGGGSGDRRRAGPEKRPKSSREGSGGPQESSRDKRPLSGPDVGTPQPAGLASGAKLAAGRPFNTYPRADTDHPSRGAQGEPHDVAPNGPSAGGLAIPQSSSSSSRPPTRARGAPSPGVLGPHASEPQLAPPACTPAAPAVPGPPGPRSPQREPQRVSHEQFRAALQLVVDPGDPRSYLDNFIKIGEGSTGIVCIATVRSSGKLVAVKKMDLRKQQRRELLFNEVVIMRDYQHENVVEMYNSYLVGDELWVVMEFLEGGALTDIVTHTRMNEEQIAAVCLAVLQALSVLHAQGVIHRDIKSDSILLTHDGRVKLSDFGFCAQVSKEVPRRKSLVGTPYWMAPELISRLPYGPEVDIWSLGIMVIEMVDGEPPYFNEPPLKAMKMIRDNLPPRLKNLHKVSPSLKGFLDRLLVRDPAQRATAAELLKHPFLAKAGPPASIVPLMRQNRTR
Sequence of human Acetylcholinesterase (AChE), ACHE (gene 43) (P22303 whole entry, looked up): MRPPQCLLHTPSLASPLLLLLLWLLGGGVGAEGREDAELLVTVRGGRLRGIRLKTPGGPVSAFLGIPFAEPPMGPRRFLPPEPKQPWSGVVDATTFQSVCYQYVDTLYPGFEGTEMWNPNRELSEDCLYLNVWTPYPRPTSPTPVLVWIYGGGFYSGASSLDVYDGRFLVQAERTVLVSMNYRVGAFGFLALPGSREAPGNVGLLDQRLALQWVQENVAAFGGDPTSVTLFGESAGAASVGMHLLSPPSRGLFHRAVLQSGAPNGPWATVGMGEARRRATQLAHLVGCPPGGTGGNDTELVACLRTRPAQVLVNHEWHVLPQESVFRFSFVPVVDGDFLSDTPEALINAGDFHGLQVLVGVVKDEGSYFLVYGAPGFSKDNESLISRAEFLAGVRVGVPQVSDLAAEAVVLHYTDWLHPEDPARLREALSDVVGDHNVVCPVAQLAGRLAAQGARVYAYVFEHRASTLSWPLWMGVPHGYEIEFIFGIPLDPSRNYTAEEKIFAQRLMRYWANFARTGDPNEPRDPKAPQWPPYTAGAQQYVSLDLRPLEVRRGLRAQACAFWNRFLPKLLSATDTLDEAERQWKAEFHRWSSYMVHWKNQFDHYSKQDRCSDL
Sequence of rat Acetylcholinesterase (AChE), Ache (gene 83817) (P37136 whole entry, looked up): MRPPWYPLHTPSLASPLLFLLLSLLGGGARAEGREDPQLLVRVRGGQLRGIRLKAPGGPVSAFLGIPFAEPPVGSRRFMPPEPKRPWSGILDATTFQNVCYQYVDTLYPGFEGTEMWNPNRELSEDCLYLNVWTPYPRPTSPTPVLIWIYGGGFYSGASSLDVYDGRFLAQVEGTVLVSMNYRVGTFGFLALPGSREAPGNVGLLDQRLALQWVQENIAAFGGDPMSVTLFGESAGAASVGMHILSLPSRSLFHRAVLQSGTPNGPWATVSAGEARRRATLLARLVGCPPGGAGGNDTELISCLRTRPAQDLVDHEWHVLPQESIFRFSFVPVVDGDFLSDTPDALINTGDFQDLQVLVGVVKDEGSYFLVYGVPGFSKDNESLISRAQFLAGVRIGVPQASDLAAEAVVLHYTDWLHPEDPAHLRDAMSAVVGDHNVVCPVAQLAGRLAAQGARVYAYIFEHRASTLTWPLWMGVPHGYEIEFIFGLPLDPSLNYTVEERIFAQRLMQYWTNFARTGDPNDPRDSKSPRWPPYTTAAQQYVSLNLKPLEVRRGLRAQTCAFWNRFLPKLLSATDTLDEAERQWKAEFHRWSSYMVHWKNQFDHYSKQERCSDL
Sequence of rat Monoamine Oxidase, MAO-B, Peripheral (MAOBP), Maob (gene 25750) (P19643 whole entry, looked up): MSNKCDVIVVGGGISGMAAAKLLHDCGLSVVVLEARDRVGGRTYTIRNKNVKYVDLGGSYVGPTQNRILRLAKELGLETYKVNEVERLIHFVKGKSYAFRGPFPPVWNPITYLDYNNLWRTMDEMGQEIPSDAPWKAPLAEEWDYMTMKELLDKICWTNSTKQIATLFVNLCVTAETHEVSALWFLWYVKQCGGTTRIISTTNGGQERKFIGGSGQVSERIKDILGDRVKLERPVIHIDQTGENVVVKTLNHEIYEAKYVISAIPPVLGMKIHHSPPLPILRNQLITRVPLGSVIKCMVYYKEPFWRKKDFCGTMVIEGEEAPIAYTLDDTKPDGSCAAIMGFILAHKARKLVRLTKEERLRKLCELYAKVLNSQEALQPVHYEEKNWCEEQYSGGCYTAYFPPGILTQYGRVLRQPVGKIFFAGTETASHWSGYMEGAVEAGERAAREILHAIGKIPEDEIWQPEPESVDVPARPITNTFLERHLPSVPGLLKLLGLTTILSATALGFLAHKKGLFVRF
Sequence of human Protein Tyrosine Phosphatase Receptor Type C (PTPRC), PTPRC (gene 5788) (P08575 whole entry, looked up): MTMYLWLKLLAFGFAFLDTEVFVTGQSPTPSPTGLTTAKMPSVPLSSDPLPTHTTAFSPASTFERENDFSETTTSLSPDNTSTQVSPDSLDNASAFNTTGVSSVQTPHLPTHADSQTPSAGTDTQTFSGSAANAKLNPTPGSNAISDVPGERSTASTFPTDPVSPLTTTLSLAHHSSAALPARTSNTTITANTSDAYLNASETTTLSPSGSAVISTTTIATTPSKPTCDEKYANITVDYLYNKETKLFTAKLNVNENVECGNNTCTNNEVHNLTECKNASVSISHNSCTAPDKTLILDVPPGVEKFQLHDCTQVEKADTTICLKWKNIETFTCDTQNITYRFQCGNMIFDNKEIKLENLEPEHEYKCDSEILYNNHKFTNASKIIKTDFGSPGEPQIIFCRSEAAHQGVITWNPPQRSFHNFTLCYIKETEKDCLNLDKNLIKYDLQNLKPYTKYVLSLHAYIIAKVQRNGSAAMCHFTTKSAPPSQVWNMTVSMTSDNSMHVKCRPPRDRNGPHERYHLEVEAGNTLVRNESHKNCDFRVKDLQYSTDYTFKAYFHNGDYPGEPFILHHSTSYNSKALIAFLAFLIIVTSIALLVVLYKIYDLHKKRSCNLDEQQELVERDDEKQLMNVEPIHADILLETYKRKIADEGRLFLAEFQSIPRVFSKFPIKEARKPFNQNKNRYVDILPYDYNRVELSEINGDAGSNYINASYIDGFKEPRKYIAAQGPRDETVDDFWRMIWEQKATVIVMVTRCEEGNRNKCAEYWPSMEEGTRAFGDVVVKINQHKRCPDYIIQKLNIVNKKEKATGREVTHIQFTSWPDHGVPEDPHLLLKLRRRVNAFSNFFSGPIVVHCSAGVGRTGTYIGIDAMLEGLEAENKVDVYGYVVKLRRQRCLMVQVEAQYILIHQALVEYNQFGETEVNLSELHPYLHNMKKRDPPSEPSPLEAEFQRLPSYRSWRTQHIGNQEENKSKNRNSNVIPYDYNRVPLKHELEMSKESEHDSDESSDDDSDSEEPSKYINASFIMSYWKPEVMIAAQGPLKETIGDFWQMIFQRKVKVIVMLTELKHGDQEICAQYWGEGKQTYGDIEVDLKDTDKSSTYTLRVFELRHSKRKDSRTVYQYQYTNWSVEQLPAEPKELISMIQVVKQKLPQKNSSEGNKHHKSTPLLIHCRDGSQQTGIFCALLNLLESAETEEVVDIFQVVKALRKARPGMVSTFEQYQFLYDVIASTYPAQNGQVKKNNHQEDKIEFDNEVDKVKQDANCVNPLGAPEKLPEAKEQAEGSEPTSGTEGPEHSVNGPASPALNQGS
Sequence of human Phosphatase and Tensin Homolog (PTEN), PTEN (gene 5728) (P60484 whole entry, looked up): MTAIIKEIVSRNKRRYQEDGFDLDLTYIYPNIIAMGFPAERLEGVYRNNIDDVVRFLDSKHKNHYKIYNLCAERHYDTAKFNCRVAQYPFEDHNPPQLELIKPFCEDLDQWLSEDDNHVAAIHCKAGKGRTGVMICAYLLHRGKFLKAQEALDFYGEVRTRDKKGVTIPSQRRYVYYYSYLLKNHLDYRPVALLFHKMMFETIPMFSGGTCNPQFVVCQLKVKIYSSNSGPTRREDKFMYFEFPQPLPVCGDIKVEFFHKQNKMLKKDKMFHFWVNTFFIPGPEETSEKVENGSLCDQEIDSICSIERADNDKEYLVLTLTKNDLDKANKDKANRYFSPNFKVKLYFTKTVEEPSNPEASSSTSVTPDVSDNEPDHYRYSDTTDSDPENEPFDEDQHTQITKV
Sequence of human Protein Tyrosine Phosphatase Non-receptor Type 2 (PTPN2), PTPN2 (gene 5771) (P17706 whole entry, looked up): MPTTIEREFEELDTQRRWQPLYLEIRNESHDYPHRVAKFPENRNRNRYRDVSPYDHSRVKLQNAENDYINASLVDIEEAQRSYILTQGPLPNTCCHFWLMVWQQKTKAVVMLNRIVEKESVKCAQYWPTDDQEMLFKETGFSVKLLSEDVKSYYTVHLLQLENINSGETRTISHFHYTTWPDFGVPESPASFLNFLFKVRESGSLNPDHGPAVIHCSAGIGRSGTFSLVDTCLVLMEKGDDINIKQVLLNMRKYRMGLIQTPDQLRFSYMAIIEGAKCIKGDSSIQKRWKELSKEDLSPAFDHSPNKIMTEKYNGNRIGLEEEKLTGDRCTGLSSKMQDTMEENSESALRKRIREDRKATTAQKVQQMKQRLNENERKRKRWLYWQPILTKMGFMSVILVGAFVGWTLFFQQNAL

## CCOC(=O)CCC(=O)OCC
[1]
  outcome: inactive
[2]
  outcome: inactive
[3]
  AC50: 34.7 µM (active)

## CCOC(=O)c1ccc(C2CCC(NC[C@H](O)COc3ccc(O)c(NS(C)(=O)=O)c3)CC2)cc1 (stereo partly drawn)
[1]
  AC50: 23.4 µM (active)
[4]
  AC50: 15 µM (active)

## O=C(O)CCCCC(=O)O
[5]
  outcome: inactive
[6]
  AC50: 11.4 µM (active)
[7]
  outcome: inactive

## O=C(Oc1ccccc1)c1cccc(C(=O)Oc2ccccc2)c1
[5]
  outcome: inactive
[8]
  outcome: inactive
[9]
  outcome: inactive
[2]
  outcome: inactive
[10]
  outcome: inactive
[11]
  outcome: inactive

## NCc1cccc(C2CCN(C(=O)c3ccc(C#Cc4ccccc4F)o3)CC2)c1
[1]
  AC50: 25 µM (active)
[12]
  outcome: inactive
[4]
  AC50: 11.3 µM (active)
[3]
  AC50: 38 µM (active)
[13]
  AC50: 1.72 µM (active)

## CCOC(=O)C(C)(C)Oc1ccc(Cl)cc1
[5]
  outcome: inactive
[8]
  outcome: inactive
[10]
  outcome: inactive
[14]
  AC50: 218 nM (active)
[15]
  outcome: inactive
[11]
  outcome: inactive
[16]
  AC50: 25 µM (active)
[17]
  outcome: inactive

## CS(=O)(=O)c1ccc([C@@H](C[C@H]2CCC(=O)C2)C(=O)Nc2cnccn2)cc1Cl
[1]
  outcome: inactive
[15]
  AC50: 16.6 µM (active)
[18]
  outcome: inactive

## COc1ccc(-n2nc(C(F)F)cc2-c2ccc(S(C)=O)cc2)cc1 (stereo not drawn)
[1]
  outcome: inactive
[2]
  outcome: inactive
[19]
  AC50: 4.96 µM (active)
